PubChem BioAssay (NCATS)
Inconclusive results are not listed. Activity calls are given as the source filed them. Unless noted, calls follow the shape of the dose curve; as a rule, active = well fitted curve in the direction sought with a large enough effect; inconclusive = small, poorly fitted or top-dose-only effect, or another doubt; inactive = no such curve, though single readings can be large; an effect the other way counts as inactive or inconclusive.

Columns and labels:
[1] = molecular target: Lysosomal acid glucosylceramidase (Homo sapiens) (UniProt P04062); assay: Glucocerebrosidase-p2 (AID 348; in the data active = potency below about 10 µM; also: potency is read from the fitted curve at half-maximal effect); conditions: purified GBA, blue fluorogenic substrate, 40 min
Chain of Lysosomal acid glucosylceramidase (Homo sapiens) (P04062 whole entry, looked up): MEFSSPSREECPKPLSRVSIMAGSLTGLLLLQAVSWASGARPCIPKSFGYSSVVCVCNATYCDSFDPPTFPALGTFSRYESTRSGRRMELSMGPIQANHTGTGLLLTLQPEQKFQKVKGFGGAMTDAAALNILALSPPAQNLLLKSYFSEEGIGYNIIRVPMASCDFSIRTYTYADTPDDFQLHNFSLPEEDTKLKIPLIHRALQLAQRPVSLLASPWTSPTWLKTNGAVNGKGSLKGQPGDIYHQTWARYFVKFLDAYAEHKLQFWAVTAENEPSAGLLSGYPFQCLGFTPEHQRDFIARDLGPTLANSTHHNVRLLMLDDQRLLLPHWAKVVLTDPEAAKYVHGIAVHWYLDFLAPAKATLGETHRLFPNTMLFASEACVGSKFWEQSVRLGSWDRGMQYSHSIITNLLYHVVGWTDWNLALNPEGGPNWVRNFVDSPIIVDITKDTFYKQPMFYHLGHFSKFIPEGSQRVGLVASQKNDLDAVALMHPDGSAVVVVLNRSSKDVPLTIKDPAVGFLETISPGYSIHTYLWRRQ
Procedure, shortened: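 Normal human glucocerebrosidase (0.2 nM) with blue fluorogenic substrate (80 uM final) in citrate/phosphate pH 5.9 with 10mM sodium taurocholate, 0.01% tween-20; 40 min RT, NaOH/glycine stop; fluorescence Ex 365/Em 440; AC50 from a titration from 0.6 nM upwards.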

[2] = AP1 Signaling Pathway (AID 357; active = well fitted curve in either direction with a large enough effect, not every such curve was filed as active;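 also: ME-180 reporter cells stimulated with EGF at its EC50 level; % is scaled to controls: 0 for no effect and ±100 for the full control effect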); conditions: ME-180 AP-1-bla reporter, EGF-induced, beta-lactamase ratio, 5 h; at 7.69 µM (top of the series) unless noted
Procedure, shortened: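 Read-out was the 460nm/530nm emission ratio (excitation 405nm) after CCF4 loading for 2.5 hours at room temperature. Cells carried an AP-1-driven beta-lactamase reporter, were stimulated with EC50 EGF plus compound for 5 hours, and AC50 values came from titrations.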

[3] = molecular target: Cytochrome P450 1A2 (Homo sapiens) (UniProt P05177); assay: p450-cyp1a2 (AID 410; calls by dose curve; also: potency is read from the fitted curve at half-maximal effect); conditions: recombinant CYP1A2, luciferin-ME demethylation, luminescence; series mostly up to 57 µM
Chain of Cytochrome P450 1A2 (Homo sapiens) (P05177 whole entry, looked up): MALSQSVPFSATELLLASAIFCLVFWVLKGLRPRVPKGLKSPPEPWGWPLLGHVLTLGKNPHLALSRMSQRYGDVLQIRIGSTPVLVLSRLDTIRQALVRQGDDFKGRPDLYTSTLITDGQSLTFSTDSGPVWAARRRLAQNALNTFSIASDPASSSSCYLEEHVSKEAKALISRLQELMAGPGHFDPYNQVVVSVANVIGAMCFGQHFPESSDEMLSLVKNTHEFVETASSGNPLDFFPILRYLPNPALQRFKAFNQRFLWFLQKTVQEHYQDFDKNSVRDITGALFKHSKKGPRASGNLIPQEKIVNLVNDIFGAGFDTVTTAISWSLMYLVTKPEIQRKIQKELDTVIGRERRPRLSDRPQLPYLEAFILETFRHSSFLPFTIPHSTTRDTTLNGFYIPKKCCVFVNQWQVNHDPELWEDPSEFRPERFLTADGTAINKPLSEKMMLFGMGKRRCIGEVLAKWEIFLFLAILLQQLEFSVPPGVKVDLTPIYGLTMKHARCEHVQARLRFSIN
Procedure, shortened: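 O-Demethylation of luciferin 6' methyl ether by human CYP1A2 is monitored as luciferase luminescence. Substrate sits at Km (100uM); enzyme is 20nM. Values are scaled to 57 uM furafylline as maximal inhibition.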

[4] = NFAT Signaling Pathway (AID 444; active = well fitted curve in either direction with a large enough effect, not every such curve was filed as active;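 also: carbachol stimulus at about its EC50 of 1 µM final; % is scaled to controls: 0 for no effect and ±100 for the full control effect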); conditions: Jurkat NFAT-bla M1, carbachol, beta-lactamase ratio, 5 h; at 7.69 µM (top of the series) unless noted
Procedure, shortened: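 Read-out: CCF4 FRET ratio (460 nm/530 nm) after 1 h RT dye loading, used for %activity and AC50 from titration series. Cells: Jurkat NFAT-β-lactamase/M1 line, treated with compound plus 1 uM carbachol for 5 h, 37 °C.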

[5] = Stat Signaling Pathway (AID 446; active = well fitted curve in either direction with a large enough effect, not every such curve was filed as active;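 also: ME-180 cervical cancer cells given 40 pM IL-6 alongside compound; SIE-controlled beta-lactamase reporter measured as 460/530 nm FRET emission ratio; % is scaled to controls: 0 for no effect and ±100 for the full control effect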); conditions: ME-180 SIE beta-lactamase reporter, IL-6 stimulated, 5 h; at 7.69 µM (top of the series) unless noted
Procedure, shortened: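 Overnight-plated ME-180 cells bearing a STAT Inducible Element beta-lactamase reporter; 5 h co-exposure to compound and 40 pM IL-6; values normalized to 300 pM IL-6 and 125 nM JAK inhibitor controls.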

[6] = molecular target: Glucocorticoid receptor (Homo sapiens) (UniProt P04150); assay: GR-GFP Redistribution (AID 450;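 active = compounds whose dose series gives a full or clear partial fitted curve of increased nuclear translocation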; also: potency is read from the fitted curve at half-maximal effect); conditions: U2OS GR-GFP nuclear translocation, laser cytometry, 2 h
Chain of Glucocorticoid receptor (Homo sapiens) (P04150 whole entry, looked up, the tested form may be a part): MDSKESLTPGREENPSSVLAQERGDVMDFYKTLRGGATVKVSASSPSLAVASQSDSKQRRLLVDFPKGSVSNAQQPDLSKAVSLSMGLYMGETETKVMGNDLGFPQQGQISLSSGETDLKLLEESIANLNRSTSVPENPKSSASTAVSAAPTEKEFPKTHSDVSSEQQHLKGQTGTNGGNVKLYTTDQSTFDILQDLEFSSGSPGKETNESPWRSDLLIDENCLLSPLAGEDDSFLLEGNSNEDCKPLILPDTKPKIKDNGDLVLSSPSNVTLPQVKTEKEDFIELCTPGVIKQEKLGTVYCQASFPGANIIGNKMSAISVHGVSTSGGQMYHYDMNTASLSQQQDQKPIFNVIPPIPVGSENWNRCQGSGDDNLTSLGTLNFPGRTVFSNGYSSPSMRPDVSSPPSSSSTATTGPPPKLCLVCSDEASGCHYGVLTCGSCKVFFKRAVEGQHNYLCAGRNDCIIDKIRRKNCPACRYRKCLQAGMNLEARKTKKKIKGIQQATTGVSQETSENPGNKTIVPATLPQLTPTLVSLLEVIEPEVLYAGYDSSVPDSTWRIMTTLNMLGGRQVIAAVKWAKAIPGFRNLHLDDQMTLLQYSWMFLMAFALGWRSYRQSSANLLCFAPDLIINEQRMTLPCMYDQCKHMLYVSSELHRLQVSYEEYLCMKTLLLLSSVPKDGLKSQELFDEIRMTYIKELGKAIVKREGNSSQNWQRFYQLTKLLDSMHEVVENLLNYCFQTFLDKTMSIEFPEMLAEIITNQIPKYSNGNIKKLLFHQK

[7] = molecular target: Glucocorticoid receptor (Homo sapiens) (UniProt P04150); assay: GR-EFC Redistribution (AID 451; calls by dose curve; also: potency is read from the fitted curve at half-maximal effect); conditions: CHO-K1 GR-EFC translocation, beta-gal luminescence, 2 h
Procedure, shortened: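 Translocation of GR-ED fusion to nuclear EA restores b-gal, read by luminescence after 1 h room-temperature detection. Engineered CHO-K1 biosensor cells, 1,000/well, exposed 2 h at 37 C to titrations up to 46 uM final.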

[8] = molecular target: Mitogen-activated protein kinase 10 (Mus musculus) (UniProt Q61831); assay: JNK3 AlphaScreen Assay (AID 530; active = well fitted curve in either direction with a large enough effect, not every such curve was filed as active;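 also: kinase came from lysate of stimulated human HepG2 cells; signal reports phosphorylation of biotinylated GST-cJun 1-79 at Ser73 with 10 µM ATP; % is scaled to controls: 0 for no effect and ±100 for the full control effect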); conditions: JNK3 lysate, c-Jun phosphorylation; series mostly up to 57.1 µM
Procedure, shortened: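 qHTS titrations with 15 min compound pre-incubation before adding ATP (10 uM final). Read-out: AlphaScreen of Ser73-phosphorylated biotin-GST-cJun using HepG2 lysate JNK3 activated by IL-1β and TNFα.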

[9] = molecular target: 3',5'-cyclic-AMP phosphodiesterase 4B (Homo sapiens) (UniProt Q07343); assay: qHTS Assay for Inhibitors of PDE-IV (AID 607; active = well fitted activation curve with a large enough effect in the main read-out, with a control signal flat, not every such curve was filed as active; also: % of control where 0% means no effect); conditions: HEK293 ACTOne CNG channel cells, membrane potential fluorescence; series mostly up to 22.9 µM
Chain of 3',5'-cyclic-AMP phosphodiesterase 4B (Homo sapiens) (Q07343 whole entry, looked up): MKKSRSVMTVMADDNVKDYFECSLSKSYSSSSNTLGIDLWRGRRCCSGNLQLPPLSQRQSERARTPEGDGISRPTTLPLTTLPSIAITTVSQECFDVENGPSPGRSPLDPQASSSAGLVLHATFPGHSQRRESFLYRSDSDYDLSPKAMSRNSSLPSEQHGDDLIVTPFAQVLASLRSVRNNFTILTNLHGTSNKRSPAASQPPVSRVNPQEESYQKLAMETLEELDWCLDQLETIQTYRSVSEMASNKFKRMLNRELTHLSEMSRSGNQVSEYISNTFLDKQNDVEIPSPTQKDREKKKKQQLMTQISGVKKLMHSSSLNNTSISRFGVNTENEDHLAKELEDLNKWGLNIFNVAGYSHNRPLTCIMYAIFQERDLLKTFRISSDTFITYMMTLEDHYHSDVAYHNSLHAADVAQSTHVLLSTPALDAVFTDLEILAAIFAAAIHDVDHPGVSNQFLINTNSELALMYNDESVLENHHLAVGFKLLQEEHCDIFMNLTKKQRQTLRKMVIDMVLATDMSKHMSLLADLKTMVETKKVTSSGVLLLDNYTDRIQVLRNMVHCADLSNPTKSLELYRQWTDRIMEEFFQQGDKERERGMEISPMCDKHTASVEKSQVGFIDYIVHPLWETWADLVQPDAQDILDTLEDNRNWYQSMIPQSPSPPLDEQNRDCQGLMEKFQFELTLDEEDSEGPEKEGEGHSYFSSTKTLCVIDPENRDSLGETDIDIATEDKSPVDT
Procedure, shortened: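 Live HEK293 cells with a modified cyclic nucleotide-gated (CNG) channel report intracellular cAMP via membrane-potential dye fluorescence (ex 535/em 590 nm). Endogenous PDE-IV was targeted. Compounds were tested at up to 22.9 uM final; RO 20-1724 100 uM served as control.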

[10] = molecular target: Cytochrome P450 3A4 (Homo sapiens) (UniProt P08684); assay: qHTS Assay for Activators of Cytochrome P450 3A4 (AID 885); conditions: recombinant CYP3A4, Luciferin-PPXE luminescence, 60 min; series mostly up to 57.1 µM; also: nearly all actives have a fitted effect of over 65% in size
Chain of Cytochrome P450 3A4 (Homo sapiens) (P08684 whole entry, looked up): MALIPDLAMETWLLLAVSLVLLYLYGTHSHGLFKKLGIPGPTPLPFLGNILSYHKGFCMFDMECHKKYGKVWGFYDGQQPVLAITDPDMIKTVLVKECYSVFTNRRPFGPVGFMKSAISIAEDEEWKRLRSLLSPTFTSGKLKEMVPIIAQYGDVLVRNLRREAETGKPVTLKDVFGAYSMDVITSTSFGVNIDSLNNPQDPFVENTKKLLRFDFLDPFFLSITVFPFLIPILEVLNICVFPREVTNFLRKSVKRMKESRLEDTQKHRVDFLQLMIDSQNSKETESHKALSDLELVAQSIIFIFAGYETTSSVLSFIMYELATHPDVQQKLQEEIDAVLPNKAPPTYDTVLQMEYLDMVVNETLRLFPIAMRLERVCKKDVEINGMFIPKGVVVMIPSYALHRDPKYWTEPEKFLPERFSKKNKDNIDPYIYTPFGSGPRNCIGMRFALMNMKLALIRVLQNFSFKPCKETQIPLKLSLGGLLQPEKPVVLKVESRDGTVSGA
Procedure, shortened: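 Using 20nM recombinant human CYP3A4 in potassium phosphate (200mM), substrate Luciferin-PPXE at 25uM, luminescent luciferin detection followed a 60-min RT NADPH reaction; data scaled to 57 uM ketoconazole.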

[11] = molecular target: Cytochrome P450 2C19 (Homo sapiens) (UniProt P33261); assay: qHTS Assay for Inhibitors and Substrates of Cytochrome P450 2C19 (AID 899); conditions: recombinant CYP2C19, luciferin-H EGE luminescence; series mostly up to 57.1 µM; also: potency is read from the fitted curve at half-maximal effect; nearly all actives have a fitted effect of over 60% in size
Chain of Cytochrome P450 2C19 (Homo sapiens) (P33261 whole entry, looked up): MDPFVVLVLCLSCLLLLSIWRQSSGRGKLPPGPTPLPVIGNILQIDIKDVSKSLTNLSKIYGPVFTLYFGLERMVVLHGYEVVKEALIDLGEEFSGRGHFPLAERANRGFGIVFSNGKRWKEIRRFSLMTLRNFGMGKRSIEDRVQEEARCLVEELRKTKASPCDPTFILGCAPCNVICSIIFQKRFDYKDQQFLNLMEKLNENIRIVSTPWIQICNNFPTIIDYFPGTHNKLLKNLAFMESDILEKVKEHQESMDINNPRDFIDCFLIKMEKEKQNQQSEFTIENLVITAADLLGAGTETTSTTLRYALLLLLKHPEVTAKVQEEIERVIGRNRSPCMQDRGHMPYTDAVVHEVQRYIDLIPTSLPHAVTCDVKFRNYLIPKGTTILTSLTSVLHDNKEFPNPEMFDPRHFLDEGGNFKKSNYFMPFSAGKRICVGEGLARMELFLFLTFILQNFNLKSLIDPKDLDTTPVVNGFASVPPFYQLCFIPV
Procedure, shortened: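 Reactions contain 5nM enzyme, 10uM Luciferin-H EGE (KM) and 50mM KPO4; compound preincubates 10 min at 37C, NADPH regeneration starts turnover for 60 min. Luminescence after detection reagent gives activity.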

[12] = Confirmation and Secondary Assay for Modulators of Hemoglobin Beta Chain Splicing at IVS2 654 locus (AID 910); conditions: HeLa EGFP-654 splicing reporter, GFP fluorescence, 48 h; series mostly up to 38.3 µM;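 also: HeLa cells stably carrying EGFP split by mutant beta-globin IVS2-654 intron; per-well total GFP intensity by laser scanning cytometry after 2-day treatment; % of control where 0% means no effect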
Procedure, shortened: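 Readout: per-well total peak green fluorescence (488 nm ex, 500–520 nm em) from objects 5–250 µm, reflecting correct splicing of an EGFP-654 reporter. Compounds were applied for 2 days at 37 °C to overnight-plated HeLa EGFP-654 cells; controls were DMSO and 500 nM IVS2-654 PNA.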

[13] = Confirmation and Secondary Assay for Modulators of Hemoglobin Beta Chain Splicing at IVS2 705 locus (AID 930); conditions: HeLa EGFP-705 splicing reporter, GFP fluorescence, 48 h; series mostly up to 38.3 µM;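 also: HeLa cells stably expressing the EGFP-705 splicing reporter; GFP fluorescence per well restored by corrected splicing of the IVS2-705 intron in EGFP; % of control where 0% means no effect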
Procedure, shortened: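 Per-well GFP, captured at 1 x 8 µm resolution with 488 nm excitation, served as the read-out for HeLa EGFP-705 cells incubated 2 days with test compound versus DMSO.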

[14] = qHTS Assay for Lipid Storage Modulators (AID 1519; calls by dose curve); conditions: Drosophila S3 cells, BODIPY lipid droplet/cell ratio, laser cytometry, cells loaded with oleic acid; for activity change, negative = inhibition: at 57.5 µM (top of the series)
Procedure, shortened: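 Cells seeded at 5,000 per well were treated with compounds over a concentration series and loaded with oleic acid (400 uM, as added). Lipid droplet fluorescence (488 nm excitation, 500-530 nm channel) was read by laser-scanning cytometry and normalized to 20 uM Triacsin C.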

[15] = Primary qHTS for small molecule stabilizers of the endoplasmic reticulum resident proteome: Secreted ER Calcium Modulated Protein (SERCaMP) assay (AID 1508630); conditions: SH-SY5Y GLuc-SERCaMP (Gaussia luciferase released on ER calcium loss) secretion, thapsigargin, luminescence; series mostly up to 38.4 µM; also: % is scaled to controls: 0 for no effect and ±100 for the full control effect
Procedure, shortened: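 The SH-SY5Y reporter protocol was run at 3 concentrations up to 38.3 uM (primary) or 11 concentrations (follow-up): 16 h compound, 100 nM thapsigargin for 4 h, then extracellular luciferase luminescence.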

[16] = molecular target: Cytochrome P450 2C9 (Homo sapiens) (UniProt P11712); assay: qHTS Assay for Inhibitors and Substrates of Cytochrome P450 2C9 (AID 883); conditions: recombinant CYP2C9, luciferin-H luminescence, 60 min; series mostly up to 57.1 µM; also: % is scaled to controls: 0 for no effect and ±100 for the full control effect; nearly all actives have a fitted effect of over 60% in size
Chain of Cytochrome P450 2C9 (Homo sapiens) (P11712 whole entry, looked up): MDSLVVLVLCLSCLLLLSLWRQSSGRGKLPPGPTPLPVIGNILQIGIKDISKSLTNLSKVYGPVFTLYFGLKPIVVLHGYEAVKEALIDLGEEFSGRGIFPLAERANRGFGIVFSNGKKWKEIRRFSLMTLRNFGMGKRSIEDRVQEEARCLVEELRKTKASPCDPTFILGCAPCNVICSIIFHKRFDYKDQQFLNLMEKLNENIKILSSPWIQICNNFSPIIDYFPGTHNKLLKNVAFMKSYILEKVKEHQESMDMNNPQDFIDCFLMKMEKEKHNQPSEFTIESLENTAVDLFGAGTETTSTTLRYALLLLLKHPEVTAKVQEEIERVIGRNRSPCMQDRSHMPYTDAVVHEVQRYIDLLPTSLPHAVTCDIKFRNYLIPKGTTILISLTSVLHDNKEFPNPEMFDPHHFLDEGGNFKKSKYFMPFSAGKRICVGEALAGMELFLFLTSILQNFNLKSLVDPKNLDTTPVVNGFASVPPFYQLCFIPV
Procedure, shortened: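 Turnover of Luciferin-H (100uM, KM) by 10nM human CYP2C9 was measured over 60 min at 37C with NADPH regeneration; inhibitors and some substrates reduce luminescence. Data normalized to sulphaphenazole 57uM.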

[17] = qHTS Assay for Identification of Small Molecule Agonists for Hypoxia Response Element Signaling Pathway (AID 914; active = well fitted activation curve with a large enough effect in the signal ratio, with a control signal flat, not every such curve was filed as active; the % refers to the signal ratio; also: % of control where 0% means no effect); conditions: ME-180 (cervical carcinoma) HRE-bla reporter, beta-lactamase ratio, CoCl2, 17 h; activation: stronger effect = higher value
Procedure, shortened: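 In Opti-MEM containing 0.5% dialyzed FBS and 10 mM HEPES, ME-180 HRE-bla cells received a compound titration and EC50 CoCl2. They were incubated 17 hours, then CCF4-loaded 2.5 hours at room temperature before ratio reading.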

[18] = molecular target: Ubiquitin carboxyl-terminal hydrolase 1 (Homo sapiens) (UniProt O94782); assay: Inhibitors of USP1/UAF1: Pilot qHTS (AID 504865); conditions: purified USP1/UAF1, Ub-rhodamine cleavage fluorescence; series mostly up to 54.9 µM;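 also: rhodamine fluorescence freed from ubiquitin-rhodamine substrate followed over time; top concentration of the series differs between compounds; % is scaled to controls: 0 for no effect and ±100 for the full control effect; nearly all actives have a fitted effect of over 35% in size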
Chain of Ubiquitin carboxyl-terminal hydrolase 1 (Homo sapiens) (O94782 whole entry, looked up): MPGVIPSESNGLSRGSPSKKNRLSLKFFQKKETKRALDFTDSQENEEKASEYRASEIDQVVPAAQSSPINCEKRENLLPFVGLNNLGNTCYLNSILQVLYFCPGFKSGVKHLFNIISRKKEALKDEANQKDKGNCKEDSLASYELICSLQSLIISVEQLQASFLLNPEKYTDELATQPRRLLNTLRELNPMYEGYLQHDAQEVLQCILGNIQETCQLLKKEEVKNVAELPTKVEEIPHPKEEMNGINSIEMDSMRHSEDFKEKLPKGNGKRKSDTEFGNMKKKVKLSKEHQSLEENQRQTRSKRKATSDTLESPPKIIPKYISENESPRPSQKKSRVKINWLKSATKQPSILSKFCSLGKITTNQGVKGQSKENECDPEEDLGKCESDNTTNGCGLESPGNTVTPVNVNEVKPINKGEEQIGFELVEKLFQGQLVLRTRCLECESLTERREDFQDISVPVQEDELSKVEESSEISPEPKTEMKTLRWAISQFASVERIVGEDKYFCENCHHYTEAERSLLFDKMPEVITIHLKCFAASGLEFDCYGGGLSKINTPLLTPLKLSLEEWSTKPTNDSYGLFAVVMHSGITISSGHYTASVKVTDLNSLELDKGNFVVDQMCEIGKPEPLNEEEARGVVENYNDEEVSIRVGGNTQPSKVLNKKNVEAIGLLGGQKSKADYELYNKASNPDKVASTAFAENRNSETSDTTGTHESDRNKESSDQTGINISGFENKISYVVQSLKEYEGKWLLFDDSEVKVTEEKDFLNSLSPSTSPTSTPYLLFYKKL
Procedure, shortened: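 In 50mM HEPES pH 7.8 containing 0.5mM EDTA, 1mM TCEP, 0.1 mg/ml BSA and 0.01% Tween-20, 1nM USP1/UAF1 is exposed to compound for 15 min, then Ub-Rho (150nM final) is added and fluorescence is read over time.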

[19] = molecular target: Cytochrome P450 3A4 (Homo sapiens) (UniProt P08684); assay: qHTS Assay for Inhibitors and Substrates of Cytochrome P450 3A4 (AID 884); conditions: recombinant CYP3A4, Luciferin-PPXE luminescence; series mostly up to 57.1 µM; also: potency is read from the fitted curve at half-maximal effect; nearly all actives have a fitted effect of over 50% in size
Procedure, shortened: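 Luminescent readout of luciferin produced by CYP3A4 (20 nM) dealkylation of Luciferin-PPXE, 25 uM (its KM). NADPH-driven reaction ran 60 min at RT after 10 min compound preincubation; data scaled to 57 uM ketoconazole as 100% inhibition.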

[20] = measured here: cell count channel max response
[21] = measured here: lipid channel max response

COc1cccc(-c2ccc3ncnc(NC4CCNCC4)c3c2)c1
Potency [1]: > 11.4 µM (inactive)
activity change, negative = inhibition [2]: 2.29% (inactive)
Potency [3]: 20 µM (active)
activity change, negative = inhibition [4]: 13.6% (inactive)
activity, negative = inhibition [5]: -1.25% (inactive)
Potency [6]: > 46 µM (inactive)
Potency [7]: > 46 µM (inactive)
outcome [8]: inactive
Potency [9]: inactive
Potency [10]: inactive
Potency [11]: 6.31 µM (active)
outcome [12]: inactive
outcome [13]: inactive
activity change, negative = inhibition [14]: 7.49% (inactive)
max response [14, 20]: -3.29%
max response [14, 21]: 2.37%
Potency [15]: inactive

CNc1nc(-c2ccccc2Cl)nc2ccccc12
Potency [1]: 5.87 µM (active)
activity change, negative = inhibition [2]: -4.05% (inactive)
Potency [3]: 0.126 µM (active)
activity change, negative = inhibition [4]: 12.6% (inactive)
activity, negative = inhibition [5]: -8.45% (inactive)
Potency [6]: > 46 µM (inactive)
Potency [7]: > 46 µM (inactive)
outcome [8]: inactive
Potency [9]: inactive
activity change, negative = inhibition [16]: 75.1% [at 2.29 µM] (inactive)
Potency [10]: inactive
outcome [12]: inactive
activation [17]: 11.6% (inactive)
outcome [13]: inactive
activity change, negative = inhibition [14]: 5.07% (inactive)
max response [14, 20]: -3.59%
max response [14, 21]: -2.38%
Potency [15]: inactive

CN(Cc1ccco1)c1cc(-c2ccccc2Cl)ncn1
Potency [1]: > 11.4 µM (inactive)
activity change, negative = inhibition [2]: -3.34% (inactive)
Potency [3]: 2.51 µM (active)
activity change, negative = inhibition [4]: -22.4% (inactive)
activity, negative = inhibition [5]: 5.83% (inactive)
Potency [6]: > 46 µM (inactive)
outcome [8]: inactive
Potency [9]: inactive
Potency [11]: 7.94 µM (active)
outcome [12]: inactive
outcome [13]: inactive
activity change, negative = inhibition [14]: 6.03% (inactive)
max response [14, 20]: -2.55%
max response [14, 21]: 5.54%
Potency [18]: inactive
Potency [15]: inactive

O=c1c(-c2ccccc2)nc2cnc(Oc3ccccc3)nc2n1Cc1cccs1
Potency [1]: > 11.4 µM (inactive)
activity change, negative = inhibition [2]: -0.0665% (inactive)
Potency [3]: 2.51 µM (active)
activity change, negative = inhibition [4]: -0.0107% (inactive)
activity, negative = inhibition [5]: 3.84% (inactive)
Potency [6]: > 9.22 µM (inactive)
Potency [7]: > 46 µM (inactive)
outcome [8]: inactive
Potency [9]: inactive
activity change, negative = inhibition [14]: -10.3% (inactive)
max response [14, 20]: 21.8%
max response [14, 21]: 12.8%
Potency [15]: inactive

Clc1ccccc1-c1nccc(-n2ccnc2)n1
Potency [1]: > 11.4 µM (inactive)
activity change, negative = inhibition [2]: -12.3% (inactive)
Potency [3]: 0.158 µM (active)
activity change, negative = inhibition [4]: -0.584% (inactive)
activity, negative = inhibition [5]: 0.405% (inactive)
Potency [6]: > 46 µM (inactive)
Potency [7]: > 46 µM (inactive)
outcome [8]: inactive
Potency [9]: inactive
Potency [19]: 1.26 µM (active)
Potency [10]: inactive
Potency [11]: 2.51 µM (active)
outcome [12]: inactive
outcome [13]: inactive
activity change, negative = inhibition [14]: 8.95% (inactive)
max response [14, 20]: 4.29%
max response [14, 21]: 13%
Potency [15]: inactive
